HCV inh = HCV inhibition; Huh7.5.1 HCVcc-Cre infection, luciferase reporter, 44 h; Potency, µM (doses to about 41.8 µM), for inactives: top-dose activity change, negative = inhibition, actives largely listed as inhibitors; hit rate 3.4% among 340,000; active means well fitted inhibition curve with a large enough effect; inconclusive means small, poorly fitted or top-dose-only effect, or another doubt; inactive means no such curve, though single readings can be large or run the other way
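Infectious HCV cell culture screen: compound-treated cells (1,000/well, pre-plated 4 h) are infected with HCVcc-Cre at roughly 0.5 moi and grown 44 h. Infection is quantified by luciferase signal after 15 min substrate incubation at room temperature.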
Vaccinia mCherry = vaccinia inhibition (mCherry reporter); Vaccinia virus mCherry reporter infection, fluorescence; Potency, µM (doses to about 36.5 µM), for inactives: top-dose activity change, negative = inhibition, most hits filed as inhibitors; hit rate 0.63% among 310,000; calls by dose curve; tested in A549 cells; further: nearly all actives have a fitted effect of over 35% in size
VACV Venus inh = inhibitors of vaccinia virus (Venus reporter) | AID 720580 | Potency, µM (series often up to 36.5 µM), without a hit: top-dose activity change, negative = inhibition, most hits filed as inhibitors | hit rate 0.46% among 330,000 | Vaccinia virus Venus reporter expression, fluorescence; calls by dose curve; tested in A549 cells; further: nearly all actives have a fitted effect of over 30% in size
Starred values were filed as active, the others as inactive; [ ] = another dose, or the depositor's remark. The list is not random: actives were taken first. Their share in the collection is about 3.3%. On the % scale 0 is the no-effect control and ±100 the full control effect; potency means the concentration at half of the fitted maximal effect.

Screening Cc1ccc(NC(=O)C2CCN(c3nc4ccccc4nc3C(F)(F)F)CC2)cc1C returned Vaccinia mCherry 10% and VACV Venus inh 2%.
`CCN(CC)CCCNC(=O)c1nn(-c2ccc(C)cc2)c(=O)c2c1c1ccccc1n2C` gave Vaccinia mCherry 13% and VACV Venus inh 3%.
Screening O=c1[nH]c(=O)n(Cc2ccccc2)c(O)c1C=NCCCn1ccnc1 returned HCV inh 9% and VACV Venus inh -7%.
O=C(Nc1ccccc1Oc1ccccc1)c1cc([N+](=O)[O-])ccc1Cl was read as HCV inh inconclusive, Vaccinia mCherry -4% and VACV Venus inh -15%.
CS(=O)(=O)c1ccc(NC(=O)C2CCCN(C(=O)c3ccc(Cl)cc3)C2)cc1 (stereo not drawn) was read as HCV inh 1%.
CCN(CC)c1ccc(/C=C/c2ccc3ccc(OC)cc3[n+]2CC)cc1 was read as HCV inh 2.2µM*.
CC(O)(c1ccccc1)[N+]1(CC(=O)c2ccccc2)C=CC=C1 (stereo not drawn) was read as Vaccinia mCherry -14% and VACV Venus inh -15%.
For Cc1c(C(=O)Nc2ccc(S(=O)(=O)N3CCOCC3)cc2)cccc1[N+](=O)[O-] the results were HCV inh -18%.
Screening COc1ccc(/C=C/c2nnc(NC(=O)COc3ccc(Cl)cc3)s2)cc1 returned Vaccinia mCherry 11% and VACV Venus inh -8%.
Screening CCCCn1cnc2c(c(-c3ccccc3)c(-c3ccccc3)n2Cc2ccco2)c1=N returned HCV inh -23%, Vaccinia mCherry inactive and VACV Venus inh -20%.
`CCN(CC(=O)Nc1cc(Cl)ccc1C)c1ncnc2sc(C)c(C)c12` gave HCV inh 25µM*, Vaccinia mCherry inactive and VACV Venus inh -16%.
CCOc1cccc(/C=C/c2ccc3cccc(O)c3n2)c1OC was read as HCV inh inconclusive, Vaccinia mCherry inconclusive and VACV Venus inh -15%.
`Oc1cccc2ccc(/C=C/c3c(F)cccc3Cl)nc12` gave HCV inh 11µM*, Vaccinia mCherry inconclusive and VACV Venus inh -7%.
CCN(CC(=O)Nc1cc(Cl)ccc1C)C(=O)C1CCN(c2ncnc3sc(C)c(C)c23)CC1 was read as Vaccinia mCherry 11µM* and VACV Venus inh inconclusive.
For COc1ccccc1-c1nn(CCC(=O)Nc2cccc(C(C)=O)c2)c2nc(C)cc(C)c12 the results were Vaccinia mCherry -28% and VACV Venus inh -25%.
`Oc1[nH]c2ccccc2c1C1=NCCCC1` gave HCV inh 35µM* and VACV Venus inh -25%.
`Cc1ccc(OCC(=O)Nc2ccccc2C(=O)OCc2cc(=O)n3nc(C4CC4)sc3n2)cc1` gave Vaccinia mCherry -23% and VACV Venus inh -23%.
Screening CN(c1ccccc1)S(=O)(=O)c1ccc(C(=O)NNC(=O)c2ccccc2F)cc1 returned HCV inh -9%.
Screening Cc1n[nH]c(C)c1CCCCOc1ccccc1[N+](=O)[O-] returned HCV inh 0%.
COc1ccccc1CCNC(=O)c1ccc(OC)c(OC2CCN(C(C)C)CC2)c1 was read as HCV inh -2%, Vaccinia mCherry -19% and VACV Venus inh -13%.
`CCN(CCCNS(=O)(=O)c1cc(-c2cc(C)no2)ccc1C)Cc1ccccc1` gave HCV inh 13µM*.
For CCCN1CNc2c(c(=O)[nH]c(=S)n2CCc2cc(Cl)ccc2Cl)C1 the results were Vaccinia mCherry -9% and VACV Venus inh -24%.
Screening Cc1ccc(NC(=O)CNC(=O)c2ccc(OC(F)F)cc2)cc1S(=O)(=O)N1CCCCCC1 returned HCV inh 16µM*.
CCCCCCCn1c(=O)c(C(=O)OC)c(N)c2ccccc21 was read as HCV inh inconclusive, Vaccinia mCherry -6%[7.34 µM] and VACV Venus inh -11%[7.34 µM].
Cc1nc([N+](=O)[O-])cn1CC(=O)c1ccc2c(c1)OCCO2 was read as Vaccinia mCherry 0% and VACV Venus inh -14%.
O=C(N1CCCC1)N1CCN(S(=O)(=O)c2ccccc2)CC1 was read as HCV inh 14%, Vaccinia mCherry -14% and VACV Venus inh -10%.
Screening COc1cc(C(O)c2nc3ccccc3s2)cc(OC)c1OC (stereo not drawn) returned HCV inh 7.1µM*, Vaccinia mCherry inconclusive and VACV Venus inh -29%.
Screening C/C(CC(=O)Nc1cccc(C(F)(F)F)c1)=N/NC(=O)C(=O)NCCO returned HCV inh 15%, Vaccinia mCherry -1% and VACV Venus inh -10%.
Screening COc1ccc(C2=CC(c3c(C)nn(-c4ccccc4)c3Cl)n3nnnc3N2)cc1OC (stereo not drawn) returned HCV inh 11µM* and VACV Venus inh inconclusive.
Screening O=C1OCCC1Sc1nnc2c(n1)[nH]c1ccccc12 (stereo not drawn) returned Vaccinia mCherry -3% and VACV Venus inh -11%.
`Cc1ccccc1-c1cc(C(=O)NCc2cccc(C(F)(F)F)c2)n(CC2CC(c3cccnc3)=NO2)n1` (stereo not drawn) gave HCV inh 8.9µM*, Vaccinia mCherry 0% and VACV Venus inh -14%.
`CSCC[C@@H](N)C(=O)O` gave Vaccinia mCherry inactive and VACV Venus inh -9%.
For O=C(NC[C@@H]1CCCN2CCCC[C@H]12)c1cnn(-c2nccc(-c3cc4ccccc4o3)n2)c1C1CC1 the results were Vaccinia mCherry -22% and VACV Venus inh -12%.
`Cc1ccc(NC(=O)Cc2nn(C)c(=O)c3ccccc23)cc1F` gave HCV inh inconclusive, Vaccinia mCherry inactive and VACV Venus inh -4%.
For CCOC(=O)C1=NNC(C(=O)c2ccccc2)C1c1ccc(Cl)cc1 (stereo not drawn) the results were HCV inh inconclusive, Vaccinia mCherry -26% and VACV Venus inh -6%.
`CCC(=O)c1ccc(OCC(=O)N2CCN(CC(=O)Nc3ccccc3C(F)(F)F)CC2)cc1` gave HCV inh 13µM*, Vaccinia mCherry inactive and VACV Venus inh -9%.
Screening O=C(/C=C/NNC(=O)c1ccccc1)c1ccc(Br)cc1 returned HCV inh 2.2µM*, Vaccinia mCherry -15% and VACV Venus inh 1%.
For Cc1cc(-c2cc(F)cc3c2OC(CNC(=O)CCn2cncn2)C3)ccc1F (stereo not drawn) the results were Vaccinia mCherry -14% and VACV Venus inh -1%.
For CCn1c(C(=O)O)c(CC(=O)Nc2cccc(C(F)(F)F)c2)c2ccccc21 the results were HCV inh 5%.
`O=C(CSc1nccn1Cc1ccc(Cl)cc1)Nc1ccc2c(c1)OCO2` gave Vaccinia mCherry inactive and VACV Venus inh -6%.
Screening Cc1onc(-c2ccccc2)c1C(=O)OCC(=O)N(C)c1ccccc1 returned HCV inh 0%, Vaccinia mCherry inactive and VACV Venus inh -14%.

High-throughput results: PubChem, National Center for Advancing Translational Sciences (NCATS)
